From PubChem
Gli-Sufu antag = Gli-Sufu pathway antagonists, primary screen, luciferase luminescence, Sufu-KO-LIGHT cells, uHTS; AID 588413, 2011; Sufu-KO-LIGHT fibroblasts, Gli luciferase reporter luminescence; inhibition, % at 5 µM; hit rate 0.74% among 340,000;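 active means inhibition above about 55%, limit read from the data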;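 further: 0% = DMSO-treated cells and 100% = wells with medium but no cells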
SRC2 inh = inhibition of GAL4-SRC2 driven luciferase reporter, primary screen, SRC2 inhibitor project, cell-based, luminescence; Nuclear receptor coactivator 2 (Homo sapiens), Q15596; HEK293 GAL4-SRC2 luciferase reporter; inhibition, % at 9 µM; hit rate 0.17% among 370,000; AID 651957, 2012;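 active means inhibition above the mean inhibition of all tested compounds plus 3 SD, set per campaign, cut at about 52% in these data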;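 further: 0% = DMSO treated cells and 100% = cells given Gossypol at 36 µM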
NR5A2 inv ag = LRH-1 (NR5A2) inverse agonists, primary screen, cell-based, luminescence, HEK293T, StAR-luciferase reporter. Nuclear receptor subfamily 5 group A member 2 (Homo sapiens), O00482. LRH-1 transfected, 24 h. inhibition, % at 3.6 µM. hit rate 0.13% among 360,000;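 active means inhibition above the mean inhibition of all tested compounds plus 3 SD, cut at about 73% in these data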;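 further: 0% = DMSO wells and 100% = reporter-only cells lacking LRH-1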
NCOA3 inh = SRC3 coactivator transcriptional activity inhibitors, primary screen, cell-based, luminescence. HEK293 GAL4-SRC3 luciferase reporter. inhibition, % at 3.6 µM. hit rate 0.17% among 360,000. AID 588352, 2011;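 active means inhibition above a per-campaign cutoff, the mean of all compounds plus 3 SD, cut at about 60% in these data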;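 further: 0% = DMSO-treated cells and 100% = gossypol-treated cells at 36 µM; higher means less SRC3-driven luciferase light from the GAL4 reporter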
NR2F2 inh = NR2F2 transcriptional activity inhibitors, primary screen, cell-based, luciferase reporter, HEK293T, luminescence; COUP transcription factor 2 (Homo sapiens), P24468; HEK293T NGFI-A luciferase reporter; inhibition, % at 8.6 µM; hit rate 0.7% among 370,000; AID 686940, 2013;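 active means inhibition above a per-plate cutoff, mean inhibition of test wells between control levels plus 3 SD, cut at about 38% in these data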;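 further: cells cotransfected with COUP-TFII expression vector driving the NGFI-A reporter; 0% = median of COUP-TF2 test wells and 100% = reporter-only cells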
SRC1 inh = SRC1 coactivator transcriptional activity inhibitors, primary screen, cell-based, luminescence; Nuclear receptor coactivator 1 (Homo sapiens), Q15788; HEK293 GAL4-SRC1 luciferase reporter; inhibition, % at 3.6 µM; hit rate 0.12% among 360,000; AID 588354, 2011;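 active means inhibition above the campaign mean plus 3 SD, with each screening campaign given its own cutoff, cut at about 60% in these data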;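 further: 0% = DMSO treated cells and 100% = gossypol at 36 µM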
Gli antag conf = Gli-SUFU pathway antagonists, confirmation, single concentration, luciferase luminescence, Sufu-KO-LIGHT cells. shares compounds with Gli-Sufu antag. Gli luciferase reporter. inhibition, % at 5 µM. hit rate 40% among 2,500;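 active means mean inhibition at 5 µM reaching about 45%, limit read from the data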;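 further: plate controls were DMSO-treated cells for no effect and wells lacking cells for full effect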
SufuKO cytotox = cytotoxicity in Sufu-KO-LIGHT cells, confirmation, cytotoxicity control for Gli-SUFU antagonist project, cell-based, ATP luminescence, single concentration | shares compounds with Gli-Sufu antag | cytotoxicity, % at 5 µM | hit rate 32% among 2,500;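 active means mean cytotoxicity at 5 µM above about 25%, limit read from the data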;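 further: cells exposed to compound overnight for roughly 16 to 18 hours; plate controls were DMSO wells with cells for no effect and medium without cells for full effect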
Wnt3a counter = Wnt3a reporter signal inhibition, confirmation, counter-screen for Gli-SUFU antagonist project, Wnt-LIGHT cells, luminescence, single concentration; AID 651995, 2013; hit rate 20% among 2,500; inhibition, % at 6.25 µM; Wnt3a-driven luciferase reporter; shares compounds with Gli-Sufu antag;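 active means mean inhibition above about 25%, limit read from the data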
Numbers without * were called inactive; / = no result given. Only some compounds are listed: those with a hit (about 1.3% of all), similar ones and a draw of the others.

SMILES | Gli-Sufu antag | SRC2 inh | NR5A2 inv ag | NCOA3 inh | NR2F2 inh | SRC1 inh | Gli antag conf | SufuKO cytotox | Wnt3a counter
O=C1CCCc2ccccc2N1Cc1ccc(F)cc1 | 2.8 | -21.6 | -13.7 | 14.2 | 9.7 | 7.1 | / | / | /
CN(CCc1ccccn1)C(=O)CC1C(=O)NCCN1Cc1ccc(-c2ccccc2)cc1 (centres undefined) | 60.2* | 15.1 | 8.1 | 16.3 | -10.1 | -21.0 | 8.9 | 1.0 | -24.6
COC(=O)[C@]12C[C@H](CC(=O)NCc3ccc(C)o3)C(=O)N(CCc3ccc(OC)c(OC)c3)C1=C[C@H](C(C)C)O[C@@H]2C1CC1 | / | -6.5 | / | / | -4.6 | / | / | / | /
CC(C)n1c(-c2ccco2)csc1=Nc1cccnc1 | 50.2 | 15.4 | 17.8 | 16.3 | 19.2 | 8.8 | 50.8* | 25.0* | 18.1
CC1C=CC=CCCC=CC=CC=CC=CC(OC2O[C@H](C)[C@@H](O)[C@H](N)[C@@H]2O)CC(O)C(C(=O)O)C(O)CC(=O)CC(O)C(O)CCC(O)CC(O)CC(O)CC(=O)OC(C)C(C)C1O (some centres undefined) | / | -17.7 | / | / | 6.0 | / | / | / | /
CN(C)CC(=O)N[C@H]1C[C@@H]2O[C@@H](CO)CC[C@@H]2O[C@@H]1CCc1ccc(C2=CCCCC2)cc1 | / | -25.9 | / | / | 1.4 | / | / | / | /
O=C(CSc1nnc(-c2ccncc2)n1-c1ccc(Br)cc1)c1ccccc1 | / | 6.2 | / | / | -9.7 | / | / | / | /
CCC[C@H]1[C@@H](NC(=O)c2ccc(Cl)c(C(F)(F)F)c2)CC[C@@]23CCCN2C(=O)CCC[C@@H]13 | / | / | / | / | 14.1 | / | / | / | /
COc1ccc2c(c1)nc(SCC(C)O)n2C (centres undefined) | -6.6 | -23.3 | 1.9 | -5.5 | -17.0 | -31.9 | / | / | /
CCn1c(SCc2nc3ccccc3c(=O)[nH]2)nc2ccccc21 | 56.2* | -5.4 | -2.9 | -18.0 | 5.2 | -12.2 | 13.0 | 25.5* | -23.5
Cc1ccc2nc(/C(C#N)=C\c3ccc(N4CCCCC4)c([N+](=O)[O-])c3)[nH]c2c1 | 50.0 | -14.6 | -37.5 | -39.2 | 14.8 | -41.6 | 35.8 | 9.6 | -78.5
O=C(Nc1c(-c2ccc(F)cc2)nc2ncccn12)c1ccc(F)cc1 | / | -5.7 | / | / | -16.2 | / | / | / | /
COc1ccc(N(CC(=O)NCCSCc2ccc(C)cc2)S(=O)(=O)c2ccccc2)cc1 | 95.1* | -16.1 | 12.0 | -2.5 | -38.1 | -11.8 | 17.3 | 5.8 | -20.4
O=C(N/N=C/c1ccccn1)c1[nH]c2ccc([N+](=O)[O-])cc2c1-c1ccccc1 | 56.3* | 14.9 | 39.5 | 14.7 | -10.6 | -35.3 | 22.1 | 17.4 | -69.1
CN1CCCN(Cc2ccccc2C(F)(F)F)CC1 | 93.6* | 9.4 | -1.4 | -12.6 | 3.7 | -21.2 | 22.9 | 24.3 | -19.4
CC(C)n1c(CN(C)Cc2ccccc2)nc2c1c(=O)n(C)c(=O)n2C | 69.7* | 24.0 | / | / | 29.8 | / | 78.3* | 24.9 | 47.8*
N#Cc1ccsc1NC(=O)CCN1CCN(C(c2ccccc2)c2ccccc2)CC1 | 53.4 | 27.9 | 0.4 | 20.9 | -1.7 | -21.7 | 20.6 | 0.1 | -17.4
O[C@H](COc1cccc(F)c1)CN1CCC(C(O)(c2ccccc2)c2ccccc2)CC1 | / | 12.3 | / | / | -4.8 | / | / | / | /
Cc1cc(C)cc(-c2nnc(SCc3ccc(C(=O)O)cc3)o2)c1 | -0.6 | -6.3 | -9.8 | -11.9 | 10.7 | 3.2 | / | / | /
Cc1ccc(NC(=O)CCC(=O)c2ccccc2)cc1 | -0.6 | -10.8 | 27.3 | -6.1 | -8.6 | -2.3 | / | / | /
COc1ccc(/C=N\N2CCN(Cc3ccccc3Cl)CC2)cc1 | 50.3 | 8.6 | 27.7 | -6.3 | 9.8 | 13.9 | 12.4 | 15.7 | -26.7
COc1ccc(CNC(=O)CSc2ncn[nH]2)cc1 | 87.4* | 0.1 | -7.2 | 9.1 | 6.2 | 2.4 | 27.1 | 3.5 | -0.7
CC(C)C[C@H]1CN=C(N(C)C)N1CCCCc1ccccc1 | 60.5* | 1.5 | 14.9 | 18.0 | -1.7 | 10.9 | 62.0* | 24.4 | 23.3
C/C(=N\O)C(C)(C)Nc1ccccc1F | 95.8* | -38.9 | -5.0 | 15.5 | 16.7 | 6.9 | 10.1 | 13.4 | -27.3
Cc1cccc(NC(=O)NCCCN2CCN(c3ccc(F)cc3)CC2)c1 | / | 13.7 | / | / | -11.0 | / | / | / | /
SMILES | Gli-Sufu antag | SRC2 inh | NR5A2 inv ag | NCOA3 inh | NR2F2 inh | SRC1 inh | Gli antag conf | SufuKO cytotox | Wnt3a counter
Cc1ccc(S(=O)(=O)NCC(=O)NCc2ccncc2)cc1 | -11.7 | -1.7 | 17.8 | 12.9 | -4.4 | -0.1 | / | / | /
Cc1ccc(Cn2c(N3CCN(CCO)CC3)nc3c2c(=O)n(C)c(=O)n3C)cc1 | 50.9 | -26.4 | -10.8 | -2.2 | 8.2 | -7.0 | 15.2 | 8.2 | -6.3
CCOC(=O)C1CCN(c2cc3c(cc2NC(=O)c2cc(OC)ccc2Br)n(C)c(=O)n3C)CC1 | 50.6 | -18.0 | 0.9 | 13.6 | 9.4 | 9.2 | 17.1 | 16.4 | 1.6
O=C(CSCc1ccc(Cl)cc1)N/N=C/c1ccccc1 | 50.5 | -30.8 | -4.2 | 9.4 | -4.8 | -24.9 | 7.6 | 15.2 | -2.7
Cc1ccc(NC(=O)COC(=O)CCc2c[nH]c3ccccc23)cc1 | / | -5.6 | 10.4 | 13.2 | 4.2 | -3.9 | / | / | /
COc1cccc2sc(=NC(=O)CS(=O)(=O)c3ccc(Cl)cc3)n(C)c12 | 73.2* | 4.9 | 17.9 | -7.0 | -5.5 | 17.6 | 78.7* | 28.9* | 39.7*
O=C(NC1CCN(Cc2ccccc2)CC1)C1CCN(S(=O)(=O)c2cccc3nsnc23)CC1 | 59.3* | 3.1 | 7.1 | 5.5 | 2.3 | -2.2 | 19.5 | 28.5* | -5.0
COc1ccc(S[C@]2(C(=O)N3CCOCC3)CC(=O)N(c3ccsc3)[C@@H]2c2ccc(OC)cc2)cc1 | / | 7.7 | / | / | -21.4 | / | / | / | /
O=C(OC12CCCN(C1)/C(=C/c1cccnc1)C2)c1ccccc1 (centres undefined) | / | 24.5 | / | / | 18.6 | / | / | / | /
CCn1c(=NC(=O)CS(=O)(=O)c2ccc(C)cc2)sc2cccc(OC)c21 | 68.0* | 33.0 | -1.8 | 6.1 | -0.5 | -15.0 | 61.3* | 23.0 | 36.5*
Cc1cc(NS(=O)(=O)c2ccc(NC(=O)CSc3nc4sc(C)c(C)c4c(=O)n3Cc3ccco3)cc2)nc(C)n1 | / | -9.4 | / | / | 10.8 | / | / | / | /
Cc1[nH]c2ccccc2c1C(=O)C(=O)Nc1ccc2c(c1)OCCO2 | -58.6 | -51.7 | -54.1 | -41.1 | -30.8 | -43.2 | / | / | /
Nn1c(SCC(=O)Nc2ccc(OCc3ccccc3)cc2)nnc1-c1cc(-c2ccc(Cl)cc2)n[nH]1 | / | -23.0 | / | / | 10.7 | / | / | / | /
